The record followed here is PubChem BioAssay (Tox21).

Inconclusive results are not listed. The source made the active and inactive calls. Unless noted, the call rests on the fitted dose curve; in most records, active means well fitted curve in the direction sought with a large enough effect in the repeat runs; inconclusive means weak or mixed curves; inactive means no such curve, though single readings can be large; an effect the other way counts as inactive or inconclusive.

Assay [1] is described as follows: qHTS assay to identify small molecule antagonists of the thyroid receptor (TR) signaling pathway - cell viability counter screen (AID 743064). Further: nearly all actives have a fitted effect of over 50% in size. Further: potency means the concentration at half of the fitted maximal effect. Summed up: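 Counter screen for cytotoxicity: compound plus T3 (1 nM final) on GH3.TRE-Luc cells, 23.5 h at 37 °C, then fluorescence viability readout with CellTiter-Fluor.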
Assay [2] is described as follows: qHTS assay to identify small molecule antagonists of the thyroid receptor (TR) signaling pathway (AID 743065). Further: nearly all actives have a fitted effect of over 55% in size. Further: potency means the concentration at half of the fitted maximal effect. A digest of the protocol:
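GH3.TRE-Luc rat pituitary cells carrying two TR response elements driving luciferase were plated for 4 h, given compound plus 1 nM T3 (final), and incubated 23.5 h at 37 C. ONE-Glo luminescence measured reporter inhibition; CellTiter-Fluor fluorescence tracked cytotoxicity.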

For assay [3], the system named is thyroid hormone receptor (rat, GH3 cells). The assay can be described thus: qHTS assay to identify small molecule agonists of the thyroid receptor (TR) signaling pathway (AID 743066; calls by dose curve).
Assay [4] in a line: qHTS assay to identify small molecule antagonists of the estrogen receptor alpha (ER-alpha) signaling pathway - cell viability counter screen (AID 743074; calls by dose curve;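 further: HEK293 cells carrying ER-alpha-UAS-bla reporter stimulated with 17beta-estradiol; nearly all actives have a fitted effect of over 45% in size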).
For the next assay, the target named is Aromatase (Homo sapiens) (UniProt P11511). The assay can be described thus: qHTS assay to identify aromatase inhibitors (AID 743083). Further: nearly all actives have a fitted effect of over 55% in size. Further: potency means the concentration at half of the fitted maximal effect.
Aromatase (Homo sapiens), sequence (P11511 whole entry, looked up): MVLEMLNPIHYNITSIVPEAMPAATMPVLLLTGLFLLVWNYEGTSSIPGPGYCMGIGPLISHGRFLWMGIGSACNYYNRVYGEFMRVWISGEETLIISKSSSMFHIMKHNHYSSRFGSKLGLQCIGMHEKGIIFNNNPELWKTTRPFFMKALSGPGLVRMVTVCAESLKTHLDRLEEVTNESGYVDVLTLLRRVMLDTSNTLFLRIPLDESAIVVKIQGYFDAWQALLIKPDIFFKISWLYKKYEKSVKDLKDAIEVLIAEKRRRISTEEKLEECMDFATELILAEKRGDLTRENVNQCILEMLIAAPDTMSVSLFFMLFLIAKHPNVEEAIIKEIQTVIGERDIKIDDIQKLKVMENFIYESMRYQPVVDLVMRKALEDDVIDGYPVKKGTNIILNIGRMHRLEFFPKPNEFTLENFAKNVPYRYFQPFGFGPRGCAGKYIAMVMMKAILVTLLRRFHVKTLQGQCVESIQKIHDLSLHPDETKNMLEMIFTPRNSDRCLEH
Assay [5] in a line: qHTS assay to identify small molecule antagonists of the estrogen receptor alpha (ER-alpha) signaling pathway using the BG1 cell line - cell viability counter screen (AID 743081).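 Further: compound given together with 17beta-estradiol as the ER stimulus; nearly all actives have a fitted effect of over 45% in size.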 Further: potency means the concentration at half of the fitted maximal effect.
Assay [6] deals with Estrogen receptor (Homo sapiens) (UniProt P03372). Put plainly: qHTS assay to identify small molecule agonists of the estrogen receptor alpha (ER-alpha) signaling pathway using the BG1 cell line (AID 743079). Further: nearly all actives have a fitted effect of over 20% in size. To be noted: BG1Luc4E2 cells, ERE-luciferase agonist, 22 h; activation: at 70.3 µM (top of the series).
Estrogen receptor (Homo sapiens), sequence (P03372 whole entry, looked up): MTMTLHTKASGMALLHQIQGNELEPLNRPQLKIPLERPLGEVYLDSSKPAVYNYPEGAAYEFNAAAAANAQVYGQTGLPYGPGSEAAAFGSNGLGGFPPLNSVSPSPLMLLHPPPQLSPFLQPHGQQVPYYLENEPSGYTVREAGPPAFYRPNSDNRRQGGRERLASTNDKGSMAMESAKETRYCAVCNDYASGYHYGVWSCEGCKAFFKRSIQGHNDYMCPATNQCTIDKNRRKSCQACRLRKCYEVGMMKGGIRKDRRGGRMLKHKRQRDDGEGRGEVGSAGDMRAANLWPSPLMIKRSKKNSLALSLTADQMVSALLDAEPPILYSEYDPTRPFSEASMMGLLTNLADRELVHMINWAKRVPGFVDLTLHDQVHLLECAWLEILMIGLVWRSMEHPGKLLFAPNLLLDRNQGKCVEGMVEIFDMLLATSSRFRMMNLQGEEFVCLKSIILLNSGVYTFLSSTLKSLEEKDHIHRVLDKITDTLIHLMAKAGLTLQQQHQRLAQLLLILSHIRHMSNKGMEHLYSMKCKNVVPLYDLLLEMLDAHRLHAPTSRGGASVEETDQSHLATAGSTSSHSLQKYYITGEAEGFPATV
A short description of assay [7]: qHTS assay to identify small molecule antagonists of the estrogen receptor alpha (ER-alpha) signaling pathway using the BG1 cell line (AID 743080; calls by dose curve;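 further: BG1 cells stimulated with 17beta-estradiol alongside compound; nearly all actives have a fitted effect of over 25% in size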; further: potency means the concentration at half of the fitted maximal effect). A digest of the protocol:
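Readout is ONE-Glo luminescence, taken 30 min at room temperature after reagent addition, preceded by a CellTiter-Fluor viability read; BG1-Luc-4E2 cells had received compound and 17beta-estradiol for 21.5 h at 37 C.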

Assay [8] has as its target Estrogen receptor (Homo sapiens) (UniProt P03372). The assay can be described thus: qHTS assay to identify small molecule agonists of the estrogen receptor alpha (ER-alpha) signaling pathway (AID 743075; calls by dose curve;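 further: HEK293 GripTite cells with ER-alpha and UAS-driven beta-lactamase reporter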).

With `C=C1/C(=C\C=C2/CCC[C@]3(C)[C@@H]([C@H](C)OCCC(C)(C)O)CC[C@@H]23)C[C@@H](O)C[C@@H]1O`, the Potency entry (in [1]; in [3]; in assay [4]; with Aromatase (Homo sapiens)) was “inactive” in each case. In addition, the Potency in assay [2] is 37.6 µM (active).

For the molecule `CCC(c1ccccc1)c1noc(CCN(CC)CC)n1` (stereo not drawn), the Potency entry (in [1]; in assay [2]; in assay [3]; in assay [5]; with Aromatase (Homo sapiens)) was “inactive” each time.

For `CC(=O)Nc1ccc(NC(=S)NC(=O)c2ccc(C(C)(C)C)cc2)cc1`, the Potency was 8.41 µM (active) in [1] and 2.66 µM (active) in assay [2]. Moreover, the Potency entry (in [3]; in [4]; in [5]; in the assay with Aromatase (Homo sapiens)) was “inactive” each time.

Turning to `CO[C@H]1C[C@@H]2CC[C@@H](C)[C@@](O)(O2)C(=O)C(=O)N2CCCC[C@H]2C(=O)O[C@H]([C@H](C)C[C@@H]2CC[C@@H](OCCO)[C@H](OC)C2)CC(=O)[C@H](C)/C=C(\C)[C@@H](O)[C@@H](OC)C(=O)[C@H](C)C[C@H](C)/C=C/C=C/C=C/1C`, the Potency in [1] is 3.76 µM (active); in [2] it was 0.0027 µM (active); in [7], 0.0047 µM (active); in assay [5], 21.1 µM (active). For the same molecule, the Potency entry in assay [3] and in [6] was “inactive” each time.

As to `Cc1ccc(S(=O)(=O)NC(=O)N[C@@H](C)Cc2ccccc2)cc1`, the Potency result (in assay [1]; in [2]; in assay [3]; in [4]; in assay [5]; with Aromatase (Homo sapiens)) was “inactive” each time.

`O=P(O)(O)C(Sc1ccc(Cl)cc1)P(=O)(O)O`: the Potency entry (in [1]; in assay [2]; in [3]; in [4]; with Aromatase (Homo sapiens)) was “inactive” each time.

As to `CC(C)(S)[C@@H](N)C(=O)O`, the Potency entry (in assay [1]; in assay [2]; in assay [3]; in [4]; in assay [5]; with Aromatase (Homo sapiens)) was “inactive” each time.

As to `CC(=O)Nc1ccc(OC(=O)c2ccccc2O)cc1`, the Potency result (in assay [1]; in [2]; in assay [3]; in [4]; in assay [5]; with Aromatase (Homo sapiens)) was “inactive” each time.

Turning to `C/C1=C2N=C(/C=C3N=C(/C(C)=C4\[N-]C(C(CC(N)=O)C4(C)CCC(=O)NCC(C)OP(=O)([O-])OC4C(CO)OC(n5cnc6cc(C)c(C)cc65)C4O)C4(C)N=C1C(CCC(N)=O)C4(C)CC(N)=O)C(CCC(N)=O)C\3(C)C)C(CCC(N)=O)C/2(C)CC(N)=O.[CH3-].[Co+3]` (stereo not drawn), the Potency in [1] is 29.8 µM (active); in [2], 11.9 µM (active); in the assay with Aromatase (Homo sapiens) it was 13.3 µM (active). Further, the Potency result in assay [3] was “inactive”.

In the case of `Cc1cccc(C)c1NC(=O)NC1=CCCN1C`, the Potency entry (in [1]; in [2]; in assay [3]; in assay [5]; with Aromatase (Homo sapiens)) was “inactive” throughout.

Turning to `CCCCCCCCCCCC(=O)OC[C@@H](O)C1OC[C@H](O)[C@H]1O` (stereo partly drawn), the Potency result (in assay [1]; in [2]; in assay [3]; in assay [4]; in assay [5]; with Aromatase (Homo sapiens)) was “inactive” each time.

As for `CCCCCCCCCCCCCCCC(=O)OCCC1CCN(CCCN2c3ccccc3Sc3ccc(S(=O)(=O)N(C)C)cc32)CC1`, the Potency entry (in assay [1]; in [2]; in [3]; in [4]; in the assay with Aromatase (Homo sapiens)) was “inactive” throughout.

Take `COc1ccccc1N1CCN(CCCC(=O)c2ccc(F)cc2)CC1`: the Potency entry (in [1]; in assay [2]; in assay [3]; in assay [4]; in the assay with Aromatase (Homo sapiens)) was “inactive” throughout.

In the case of `C#C[C@]1(OC(C)=O)CC[C@H]2[C@@H]3CCC4=CC(=O)CC[C@@H]4[C@H]3CC[C@@]21C`, the Potency result in [1], in [3] and in [5] was “inactive” throughout. For the same molecule, the Potency in assay [2] is 9.44 µM (active).

For `O=C(O)C1CCCN1` (stereo not drawn), the Potency entry (in [1]; in [2]; in assay [3]; in [5]; with Aromatase (Homo sapiens)) was “inactive” in each case.

As for `O=C(O)c1nc(=O)[nH]c(=O)[nH]1`, the Potency entry (in [1]; in assay [2]; in assay [3]; in assay [4]; in assay [5]; in the assay with Aromatase (Homo sapiens)) was “inactive” in each case.

Consider `CC(=O)Nc1c(I)c(C(=O)O)c(I)c(N(C)C(C)=O)c1I`, for which the Potency result (in [1]; in assay [2]; in [3]; in [4]; in assay [5]; with Aromatase (Homo sapiens)) was “inactive” throughout.

Turning to `CCN(CC)CCOCCOC(=O)C(CC)(CC)c1ccccc1`, the figures for the Potency in assay [1] and in assay [2] were 26.6 µM (active) and 23.7 µM (active), respectively. Moreover, the Potency entry (in [3]; in assay [4]; with Aromatase (Homo sapiens)) was “inactive” each time.

On to `O=C1CCC(=O)N1CO`, for which the Potency result (in assay [1]; in assay [2]; in assay [3]; in assay [4]; in assay [5]; with Aromatase (Homo sapiens)) was “inactive” in each case.

With `CC(C)(C)c1ccc(CN2CCN(C(c3ccccc3)c3ccc(Cl)cc3)CC2)cc1` (stereo not drawn), the figures for the Potency in [1] and in [2] were 33.5 µM (active) and 21.1 µM (active), respectively. The Potency result in assay [3], in [8], in assay [7] and in assay [5] was “inactive” each time.
